Screen size: about 320,000 compounds; about 2,100 (0.66%) were called active. Roughly 53% stayed inconclusive and do not appear here. Calls come from the whole dose curve; as a rule, active = well fitted inhibition curve with a large enough effect in the signal ratio, with a control signal flat (not every such curve was filed as active); inconclusive = small, poorly fitted or top-dose-only effect, or effect the other way, or a change in a side signal; inactive = flat fitted curve, though single readings scatter; the % refers to the signal ratio. The sample as a whole holds a higher share of actives than the screen did.
Potency is the fitted concentration of half-maximal effect.

This test can be described thus: qHTS Assay for Lipid Storage Modulators in Drosophila S3 Cells.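 For cell number change: cells counted by Cell Tracker Red CMTPX staining in the red channel.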 To be noted: BODIPY lipid droplet fluorescence, 18-24 h, cells fed with added oleic acid; cell number change: measured here: cell count max response; series mostly up to 46.1 µM. In short, it runs like this:
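Drosophila S3 cells loaded with oleic acid (400 uM, as added) and compounds at several concentrations; lipid droplets imaged by 488-nm laser-scanning cytometry, 500–530 nm intensity and object ratio to cell channel. Percent activity normalized to 20 uM Triacsin C.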
Background: In qHTS, concentration-response curves come from the screen itself.
With `CCCCS(=O)(=O)N1CCCC(C(=O)NCCc2ccccc2)C1` (stereo not given), the Potency result is “inactive” and the cell number change is -7.87%. The like results for `O=[N+]([O-])c1ccc(Oc2ccc(/C=N/O)cc2)nc1` were, in that order, “inactive” and -1.55%. For the molecule `COc1ccccc1CN1CC(C(=O)NC2CCOCC2)CCC1=O` (stereo not given), the Potency result is “inactive” and the cell number change was determined as 0.697%.

For `O=C1NC2(Nc3ccccc31)C(=O)Nc1ccc(Br)cc12` (stereo not given), the Potency entry is “inactive” and the cell number change was -0.207%. The like results for `CC(OC(=O)c1nc(Cl)ccc1Cl)C(=O)Nc1ccccc1F` (stereo not given) were, in that order, “inactive” and -13.3%. On to `CCCC1CC(CCc2ccccc2)OS(=O)(=O)N1` (stereo not given), for which the Potency entry was “inactive” and the cell number change is 22.3%. On the same counts, the results for `COCCCNC(=O)c1cccs1` are “inactive” and 12.5%.

Regarding `CCN1C(=O)[C@H]2[C@@H](c3ccc(-c4ccc5c(c4)OCO5)cc3)N3CCC[C@@]3(C(=O)OC)[C@H]2C1=O`, the Potency entry was “inactive” and the cell number change was -27.4%. The like results for `O=C(NC1CCCCC1)c1cc(-c2ccc(F)cc2)on1` were, in that order, 23.1 µM (active) and 15.8%. For the molecule `CCn1c(CSc2nc3ccccc3s2)nnc1SCC(=O)c1ccc(O)cc1O`, the Potency result was “inactive” and the cell number change is -7.44%.

In the case of `CCOc1ccccc1NC(=O)C(c1ccccc1)N1CCN(C(=O)c2ccco2)CC1` (stereo not given), the Potency entry is “inactive” and the cell number change was -20.1%.

As to `O=C(c1ccccc1)N1CCN=C1SCc1ccc([N+](=O)[O-])cc1`, the Potency entry is “inactive” and the cell number change was 12%. On to `CNC(=S)N(CCCn1ccnc1)Cc1c(F)cccc1Cl`, for which the Potency was 3.26 µM (active) and the cell number change was 21.2%. With `O=C(Nc1ccc(S(=O)(=O)N2CCOCC2)cc1)c1cccc(Br)c1`, the Potency result is “inactive” and the cell number change was -4.91%.

With `CCOC(=O)N1CCN(C(=O)CSc2ccccc2)CC1`, the Potency entry was “inactive”.

Regarding `COc1ccc(C(C)=O)cc1COC(=O)c1cnc(C)cn1`, the Potency entry is “inactive” and the cell number change is 5.96%. Take `Cc1cc(C(=O)N2CCc3c([nH]c4ccccc34)C2c2cccc(Cl)c2)nn1C` (stereo not given): the Potency entry is “inactive” and the cell number change is -10.9%.

`COc1cc(C(C(=O)NC(C)(C)C)N(C(=O)CNC(=O)c2cccs2)c2ccc(C(C)C)cc2)cc(OC)c1OC` (stereo not given): the Potency result is “inactive” and the cell number change was 12.2%.

For `O=C1c2cc(Cl)ccc2OC2(CCNCC2)C12CC(c1ccccc1)=NO2` (stereo not given), the Potency result was “inactive” and the cell number change amounted to 8.66%. For the molecule `Cc1cc(C(=O)CN2C(=O)C(=O)N(Cc3ccccc3)C2=O)c(C)n1Cc1ccc(F)cc1`, the Potency entry was “inactive” and the cell number change worked out at -8.57%.

On to `COc1cc(-c2noc(CCC(=O)NC3CCCC3)n2)cc(OC)c1OC`, for which the Potency entry was “inactive” and the cell number change worked out at -0.87%. As to `COc1ccccc1NC(=O)Nc1ccc(Br)cn1`, the Potency entry is “inactive” and the cell number change is -23.3%. With `CN(Cc1ccc2c(c1)OCO2)C(=O)c1cc(-c2ccccc2)c(N2CCOCC2)s1`, the Potency entry was “inactive” and the cell number change came out at -5.64%. `COc1ccc2c(c1)C1=NN(/C(C)=C\C(C)=O)C(c3ccccc3)C1CC2` (stereo not given): the Potency entry is “inactive” and the cell number change was -20.1%. On to `Cc1cc(C)c2nc(NC3=NCN(CCN4CCOCC4)CN3)nc(C)c2c1`, for which the Potency was 25.9 µM (active) and the cell number change amounted to 3.72%. With `N/C(Cc1ccc([N+](=O)[O-])cc1)=N\OC(=O)c1ccc(Br)cc1`, the Potency was 8.2 µM (active) and the cell number change was 0.393%.

As for `O=C(NC(CCl)c1ccccc1)c1ccc(Cl)cc1` (stereo not given), the Potency entry was “inactive” and the cell number change was 13.4%.

On to `O=C(NCCCN=C1NS(=O)(=O)c2ccccc21)c1ccc(S(=O)(=O)N2CCCCC2)cc1`, for which the Potency is 8.2 µM (active) and the cell number change worked out at -7.55%. On the same counts, the results for `Cc1noc(C)c1COc1ccc(C(=O)NCCc2ccc(S(N)(=O)=O)cc2)cc1` are “inactive” and 9.63%. Take `NC(=O)c1ccc(NC(=O)C#Cc2ccccc2)cc1`: the Potency result is “inactive”.

For `CN(c1ccccc1)S(=O)(=O)c1ccc(C(=O)N2CCCC2)cc1`, the Potency result was “inactive” and the cell number change was found to be -4.2%.

On to `CC(C)CCNC(=O)C1CCCN1C(=O)NC1CCCCC1` (stereo not given), for which the Potency result was “inactive” and the cell number change was -5.55%. As for `COc1ccc(N(C(=O)Cc2cccs2)C(C(=O)NC2CCCC2)c2ccncc2)cc1OC` (stereo not given), the Potency entry is “inactive” and the cell number change is 16.1%. On the same counts, the results for `COc1ccc(-n2nc(C(=O)NCC(=O)N(C)Cc3ccccc3)c3ccccc3c2=O)c(OC)c1` are “inactive” and 9.58%.

On to `CN(Cc1ccccc1)CC(O)COc1ccc(CNCCOc2cccnc2)cc1` (stereo not given), for which the Potency result was “inactive” and the cell number change stood at 3.58%.

Regarding `COCCNC(=O)Cn1c(=O)n(CCCC(=O)NCc2ccc3c(c2)OCO3)c(=O)c2sccc21`, the Potency result is “inactive” and the cell number change is 7.14%. `Cc1oc(C(=O)O)cc1COc1cccc2cccnc12`: the Potency was 6.51 µM (active) and the cell number change was 7.93%. On the same counts, the results for `CC1CCC2(CC1)NC(=O)N(CC(=O)Nc1ccc3c(c1)CCC3)C2=O` (stereo not given) are “inactive” and -0.637%. The like results for `CCOc1ccc(-c2ccc(NS(=O)(=O)c3ccc([N+](=O)[O-])cc3)cc2)nn1` were, in that order, “inactive” and 0.33%. Consider `O=C(NC(Nc1nc2ccc([N+](=O)[O-])cc2s1)(C(F)(F)F)C(F)(F)F)c1cccnc1`, for which the Potency result was “inactive” and the cell number change is -11%.

For the molecule `O=C(NCCN1C(=O)S/C(=C\c2ccc(Cl)cc2Cl)C1=O)C1=COCCO1`, the Potency is 20.6 µM (active). On to `CCOc1ccccc1NC(=O)CSc1n[nH]c(N)n1`, for which the Potency entry was “inactive” and the cell number change was 13.9%. The like results for `Cc1ccc(C)c(CN2CCC(CNC(=O)Nc3cccc(Cl)c3C)CC2)c1` were, in that order, 25.9 µM (active) and -2.78%. The like results for `Cc1ccc(C2C(C(=O)c3cc4ccccc4o3)=C(O)C(=O)N2CCN2CCOCC2)cc1` (stereo not given) were, in that order, “inactive” and -0.236%.

Consider `Cc1nc2c(n1O)CCC/C2=N\O`, for which the Potency entry was “inactive” and the cell number change worked out at -1.11%. As to `COc1ccc(CCNC(=O)Cn2cnc3c(nnn3Cc3ccc(C)cc3)c2=O)cc1OC`, the Potency result was “inactive” and the cell number change is -15.1%.

Regarding `O=C(Nc1ccon1)c1ccccc1F`, the Potency is 23.1 µM (active) and the cell number change was -7.37%.

In the case of `COC(=O)/C(C#N)=C\c1c(OC)[nH]c2ccccc12`, the Potency entry was “inactive” and the cell number change is -7.03%. Take `O=C(C1CC1)N1CCN(c2ccc(O)cc2)CC1`: the Potency result is “inactive” and the cell number change is 22.2%. On to `O=C(CCc1c[nH]c2ccccc12)N1CCCCCCC1`, for which the Potency result was “inactive” and the cell number change came to -19.1%. Regarding `CCC(C)C1NC(=S)N(Cc2ccccc2)C1=O` (stereo not given), the Potency result was “inactive” and the cell number change is -14.7%.

In the case of `O=C(NCCc1nc2ccccc2[nH]1)/C(=C/c1ccco1)NC(=O)c1ccc(Br)o1`, the Potency result was “inactive” and the cell number change turned out to be -2.37%. `O=C(Nc1cccnc1)c1ccc([N+](=O)[O-])o1`: the Potency result is “inactive”.

With `CN(C)S(=O)(=O)N1CCN(C(=O)N2CCOCC2)CC1`, the Potency is 5.8 µM (active) and the cell number change is -2.73%. Consider `CCN(CC)C(=O)c1sc2nc(-c3cccs3)cc(-c3ccc(Cl)cc3)c2c1N`, for which the Potency was 20.6 µM (active) and the cell number change is 23.2%. With `CCn1c(=O)c2cc(C(=O)N(C)CC(OC)OC)sc2c2ccccc21`, the Potency result is “inactive” and the cell number change came to 7.22%.

In the case of `C=CCn1c(CCNC(=O)c2cccs2)nnc1SCC(=O)c1cccc([N+](=O)[O-])c1`, the Potency entry was “inactive” and the cell number change is 21.8%.
